In all, about 69,000 compounds went through this assay and about 8,600 (12%) showed an effect of 50% or more. This excerpt belongs to a sample that is enriched for strong results.

The values below come from ChEMBL document CHEMBL4513216, “Probing the Open Global Health Chemical Diversity Library for Multistage-Active Starting Points for Next-Generation Antimalarials” (ACS Infect Dis, 2020).

This experiment concerns Plasmodium berghei. In words: Screen against P. berghei liver stage (PbLuc), transformed with Luciferase, at 10uM. The format is functional, HepG2. Particulars: tested at 10 uM.
For `CCOCC(=O)NC1(c2nc(C)cs2)CCCC1`, the INHIBITION is on record as 25.2%.
Under `CCOc1cc(Cl)ccc1CNC(=O)N(C)CC(C)(C)O` stands 25.2%; under `Cc1nc(C)c(C(=O)N2Cc3ccccc3OCC2Cn2ccnc2)o1` (stereo not drawn), 25.8%; under `Fc1ccc(CNCCn2cccn2)cc1F`, 26.9%.
In the case of `c1cncc(OCC2CN(Cc3nccs3)Cc3nccn3C2)c1` (stereo not drawn), the INHIBITION is 8.52%.
For `O=C(CCn1cnc2cc(F)c(F)cc21)N1CCN(C2CC2)CC1`, the INHIBITION amounted to -27.6%.
As for `Cc1cnc(N2CC3(CCN(S(=O)(=O)C4CC4)C3)C2)nc1`, the INHIBITION amounted to 40.3%.
In the case of `CN1CCN(C(=O)C2CCN(c3cccnn3)C2)CC1` (stereo not drawn) it was -18.9%; in that of `CCCc1nc(CNC(=O)Cc2cc(C)no2)cs1`, 31.6%; in that of `Cc1cnc(N2CCO[C@@H]3CC(COCc4cccnc4)C[C@H]32)nc1` (stereo partly drawn), 45.4%.
In the case of `COCC(=O)N1CCC(C)(c2cc(O)[nH]n2)CC1` it was 23.9%; in that of `Cc1cc(C)c(CNC(=O)N2CCN(c3cnccn3)CC2)c(=O)[nH]1`, 51.2%.
For `CC1c2ncc(CN3CCN(C)CC3)n2CCN1Cc1ccsc1` (stereo not drawn), the INHIBITION was found to be 27.3%.
Under `COCC1c2c(cnn2C)CCN1C(=O)c1cccn1C` (stereo not drawn) stands 46.6%; under `Cn1ccc2ccc(C(=O)N3CCN(C(=O)N4CCOCC4)CC3)cc21`, 40.1%.
Turning to `CNc1nc2c(s1)C(=O)CN(C(=O)NCCc1ccccc1)C2`, the INHIBITION is 23.4%.
Under `O=C(N1CCCCC1)N1CCN(CC(O)c2ccc(F)cc2)CC1` (stereo not drawn) stands 9.25%.
With `CCn1cc(NC(=O)NCCN2CCc3ccccc3C2)cn1`, the INHIBITION was 17.5%.
In the case of `CCCc1noc(C(C)N2CCN(Cc3nc(C)c(C)o3)CC2)n1` (stereo not drawn) it was -12.25%.
For `COCCN1C[C@H]2[C@@H](C1)N(Cc1cnn(C)c1)CC[C@H]2OC`, the INHIBITION was -4.88%.
Under `COc1ccccc1C(=O)N1C[C@@H]2CCCCN(CC(N)=O)[C@@H]2C1` stands 9.05%; under `CC(=O)NCC(=O)N1CCC2(CC1)CN(c1cccnc1)C(=O)CO2`, 17.1%.
In the case of `CS(=O)(=O)CCN1CCSCC1c1ccc(Cl)cc1` (stereo not drawn) it was 59.7%; in that of `CC1c2ncc(CN3CCN(C)CC3)n2CCN1Cc1ccccn1` (stereo not drawn), 53%; in that of `O=C(NCC1CC1)C1CSCN1S(=O)(=O)c1ccccc1F` (stereo not drawn), 26.6%.
Under `CCCc1cc(NCCCC2CCOC2)n2nccc2n1` (stereo not drawn) stands -7.65%; under `CCCc1nc(CN2CCN(Cc3noc(CCC)n3)CC2)no1`, 17.7%.
As for `CCn1ncc2c1C(COCC1CC1)N(Cc1cnn(C)c1)CC2` (stereo not drawn), the INHIBITION is -44.2%.
As to `CNCCc1nc2cc(Cl)ccc2[nH]1`, the INHIBITION amounted to 31.9%.
Take `Cc1csc2cc(C(=O)NC3CC3)cnc12`: the INHIBITION is -82.4%.
Under `Cn1cc(CCNC(=O)NCc2nnc3n2CCC3)cn1` stands 59.7%; under `CC1c2ncc(CNC(=O)C3CC3)n2CCN1Cc1cnn(C)c1` (stereo not drawn), -8.94%.
On to `CC(C)c1nn(C)cc1CNCc1cccnc1N(C)C`, for which the INHIBITION was 14.7%.
In the case of `COc1cccc2c3c(c(=O)[nH]c12)CC(C)(C)O3`, the INHIBITION is listed as -6.18%.
In the case of `CCN(Cc1noc(CC(C)C)n1)Cc1ccccc1Cl` it was 50.8%.
In the case of `Cc1noc(-c2ccnc(Oc3cccc(CN4CCCC4)c3F)c2)n1` it was 83.3%; in that of `O=C([C@@H]1CCCO1)N1CCn2c(Cn3cccn3)cnc2C1`, 28.7%.
Turning to `COCCC1(C(=O)O)CCCN(C(=O)c2cc(F)ccc2OC)C1` (stereo not drawn), the INHIBITION stood at 79.7%.
Regarding `COC(=O)CC(NC(=O)c1ccccc1OC)c1cccs1` (stereo not drawn), the INHIBITION is listed as 40%.
Under `O=C(CCc1cccnc1)N(Cc1ccsc1)CC1CCCO1` (stereo not drawn) stands -9.86%; under `Cc1nc(CN2CCCN(C(=O)c3ccn(C)c(=O)c3)CC2)cs1`, -12.2%.
Turning to `Cc1cc(N2CCc3c(ncn3C)C2)nc(N)n1`, the INHIBITION amounted to -14.9%.
In the case of `O=C(c1ccc(F)cc1Cl)N1CCC(Nc2cccnn2)CC1` it was 41.4%; in that of `COc1c(CNC2CCN(c3ccccn3)CC2)c(C(C)C)nn1C`, 40.2%; in that of `CCS(=O)(=O)CCNC1CCN(c2nc3ccc(Cl)cc3s2)CC1`, 85.2%.
Under `CC(C)NC(=O)[C@H]1CCS(=O)(=O)[C@@H]2CN(c3ncccn3)C[C@H]12` stands 0.164%.
With `Cc1ccc(C(=O)N2CCC3(CCN(c4ccsc4)C3=O)C2)cn1` (stereo not drawn), the INHIBITION was -14.3%.
Under `Cn1cc(-c2cnc3n2CCC32CCN(S(=O)(=O)C3CC3)CC2)cn1` stands 63.1%; under `CN1CCOC[C@H]1c1nc(-c2ccccc2)c[nH]1`, -23.1%; under `CCN(C)C(=O)c1ccc(N(C)Cc2cc(-c3cccnc3)no2)nc1`, 34%.
`CC(C)(C)c1n[nH]c(C2CN(Cc3nnc(C4CC4)o3)CCO2)n1` (stereo not drawn): the INHIBITION worked out at -3.2%.
On to `COc1cccc(-c2n[nH]c3c2CN(C(=O)c2cc(C)n(C)n2)CC3)c1`, for which the INHIBITION amounted to 36.6%.
In the case of `O=C(Nc1ccnc(OC2CCOC2)c1)c1ccccc1Cl` (stereo not drawn), the INHIBITION came to 65.3%.
On to `CC(C)N1[C@H](Cn2cccn2)C[C@@H]2CN(C3CCOCC3)CC[C@@H]21`, for which the INHIBITION was 33%.
Under `O=C(NCC1CC[C@@]2(CNCCOC2)O1)c1cnccn1` (stereo partly drawn) stands 5.36%; under `CN(C)CCNC(=O)c1cc2n(n1)CCN(C(=O)CC(C)(C)C)C2`, -15.7%.
Take `O=C(CCOc1ccc(F)cc1)N1CCCC1Cn1cccn1` (stereo not drawn): the INHIBITION is on record as 30.6%.
In the case of `Cc1cnc(N2CCN3C[C@H](OCc4cccc(C)n4)C[C@H]3C2)nc1` it was 42.3%; in that of `CC(C)C(=O)NCc1cccc(N2CCCCC2=O)c1`, 19.4%; in that of `O=C(NCc1nn(-c2ccccc2)c2c1CCC2)NC1CCOCC1`, -6.11%.
In the case of `Cc1cccc(C)c1OCCNC(=O)NC(C)c1nncn1C` (stereo not drawn) it was 50.4%.
Take `CC(C)(CN1CCC2(CCCNC2)C1)N1CCOCC1` (stereo not drawn): the INHIBITION turned out to be -41.8%.
In the case of `NC(=O)c1cnc(-c2ccccc2)nc1CCNC(=O)CN1CCCC1` it was 12.8%; in that of `CC(C)(C)n1ncc2c1CCCC2NCc1ccsc1` (stereo not drawn), 50.1%.
In the case of `O=C(NC(C(=O)Nc1cc[nH]n1)c1ccccc1)C1CCC1` (stereo not drawn) it was 50.7%; in that of `CN(C)c1ncc(-c2cncnc2)c(C2CNCCO2)n1` (stereo not drawn), 20.6%.
Regarding `CC(NC(=O)c1ccc(F)cc1F)c1cnn(C)c1` (stereo not drawn), the INHIBITION is listed as 33.3%.
Under `CCOC[C@@]12CCC[C@@H]1CN(C(=O)COc1ccccc1OC)C2` stands 10.4%; under `CCc1cc(CN(C)C(=O)C2CC(=O)N(c3cccc(O)c3)C2)on1` (stereo not drawn), 66.6%; under `O=C(NCc1ccc(Cl)s1)NCc1nnc2n1CCCCC2`, -10.6%.
As for `CCC=C(C)C(=O)NCc1ccnc(OC)c1`, the INHIBITION turned out to be 42.3%.
For the molecule `COC(=O)CNC(=O)c1sccc1N(C)S(=O)(=O)c1ccc(Cl)cc1`, the INHIBITION is 20.1%.
Turning to `CC(=O)N1CCCCCC1C1CCN(Cc2nc(C3CC3)no2)CC1` (stereo not drawn), the INHIBITION turned out to be 55.4%.
On to `CN1C(=O)C2(CCN(CCO)C2)c2ccccc21` (stereo not drawn), for which the INHIBITION was determined as 34.7%.
Regarding `O=C(NCc1nnc2n1CCC2)c1ccc(C2CCCO2)s1` (stereo not drawn), the INHIBITION is -1.7%.
Under `Cc1nc(C)n(CC2CCCN(CCCOc3ccc(F)cc3)C2)n1` (stereo not drawn) stands 40.2%; under `COc1ccccc1N1CCN(C(=O)CCn2nnnc2C)CC1(C)C`, 51.8%; under `Cc1oc(-c2ccco2)nc1CN1CCc2cnc(C(C)C)nc2C1`, 21.9%.
